Screens deposited in PubChem BioAssay by several laboratories.
ATG4B inh = inhibitors of human ATG4B cysteine protease; hit rate 0.51% among 340,000; Q9Y4P1; ATG4B cleavage of LC3-PLA2, NBD-HPC fluorescence, 1 h; inhibition, % at 8.33 µM; in the data active = inhibition above about 40%
Yeast superoxide = yeast age-related superoxide inhibition as caloric restriction mimetic; AID 2690; hit rate 0.18% among 330,000; superoxide response (% of plate mean), % at 10 µM; S. cerevisiae aged cells, superoxide DHE fluorescence; hits give low values;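 active = superoxide response under a set limit, about three screen SD below normal, cut at about 65% in these data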;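 note: yeast aged for seven days with compound at 30 °C before DHE staining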
GRK2 inh = inhibitors of human GRK2 displacing RNA aptamer | P25098 | bead flow cytometry, FAM-aptamer displacement from GRK2 | inhibition of aptamer binding, % at 10 µM | hit rate 0.59% among 330,000;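 active = inhibition of aptamer binding above 40%, roughly 3 SD of noise, on plates passing a quality check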;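 note: median bead fluorescence of bound FAM aptamer so fluorescent compounds give negative values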
Target sequence (P25098 whole entry, looked up): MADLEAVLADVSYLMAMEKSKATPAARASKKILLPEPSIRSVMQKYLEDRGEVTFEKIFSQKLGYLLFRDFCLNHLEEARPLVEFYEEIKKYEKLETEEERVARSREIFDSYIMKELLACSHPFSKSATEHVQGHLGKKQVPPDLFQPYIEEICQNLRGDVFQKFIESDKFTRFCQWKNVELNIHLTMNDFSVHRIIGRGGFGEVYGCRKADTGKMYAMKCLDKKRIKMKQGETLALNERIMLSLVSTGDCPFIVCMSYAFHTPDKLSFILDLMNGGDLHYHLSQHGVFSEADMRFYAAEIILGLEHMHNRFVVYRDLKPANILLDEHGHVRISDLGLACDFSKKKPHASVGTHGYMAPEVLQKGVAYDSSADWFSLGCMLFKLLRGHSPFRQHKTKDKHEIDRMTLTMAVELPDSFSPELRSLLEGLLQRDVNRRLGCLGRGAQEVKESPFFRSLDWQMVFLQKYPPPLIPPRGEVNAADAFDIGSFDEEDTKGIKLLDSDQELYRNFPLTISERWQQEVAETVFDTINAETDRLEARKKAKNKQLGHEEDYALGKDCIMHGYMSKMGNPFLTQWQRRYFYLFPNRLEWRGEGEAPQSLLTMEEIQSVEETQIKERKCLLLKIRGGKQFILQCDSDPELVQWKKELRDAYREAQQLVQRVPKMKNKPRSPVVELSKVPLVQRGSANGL
Efflux pump mplx = antifungal efflux pump inhibition, Nile Red retention; S. cerevisiae Candida pump triplex; inhibition, % at 10 µM; hit rate 0.44% among 330,000; AID 485275;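 active = plate passing quality check with inhibition over a set limit, or well fluorescence over plate mean plus 4 SD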;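 note: Nile Red retained in pooled yeast measured as flow cytometry median fluorescence; higher means more Nile Red kept so more efflux inhibition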
ATG4B confirm = ATG4B (human) inhibition, single-dose confirmed; inhibition, % at 8.33 µM; AID 504757; ATG4B protease fluorescent substrate cleavage assay; hit rate 92% among 320; shares compounds with ATG4B inh; in the data active = inhibition above about 39%
PLA2 ctr = PLA2 (human) inhibition in ATG4B counter-screen. hit rate 66% among 1,600. shares compounds with ATG4B inh. purified PLA2, NBD-C6-HPC fluorescence, 45 min. inhibition, % at 8.33 µM; in the data active = inhibition above about 50%
Large screens that a line does not name were inactive (follow-up assays come after a bar, where shown). The list is not random: actives were taken first. Their share in the collection is about 1.6%.

O=C1CC(N(Cc2ccc3c(c2)OCO3)C(=O)Nc2ccc(F)cc2)C(=O)N1c1ccccc1 (configuration not stated)	none
CCc1ccccc1OCC(=O)Nc1cc(S(=O)(=O)N(CC)CC)ccc1N1CCOCC1	ATG4B inh 54 | PLA2 ctr 92
Cc1ccc(C(=O)c2c(NC(=O)c3ccccc3C)sc(C)c2C)cc1	ATG4B inh 63 | PLA2 ctr inactive
Cc1oc(-c2ccccc2Cl)nc1CS(=O)CC(=O)NCc1ccco1 (configuration not stated)	none
CCOC(=O)CSc1nc2ccccc2c(=O)n1CC(C)C	ATG4B inh 57 | PLA2 ctr 56
CCN(CC)C(=O)Cn1cc(C(=O)C(=O)NCc2ccccn2)c2ccccc21	none
COc1cc2c(cc1CN1CCN(C(=O)c3cc(OC)c(OC)c(OC)c3)CC1)OCO2	none
COc1cccc2c1C(=O)C=C(C)C2=O	none
CCN(Cc1ccc2c(c1)OCO2)C(=O)CSc1nc(C)nc2sc(C)c(C)c12	ATG4B inh 58 | PLA2 ctr 75
Cc1ccc(C(=O)Nc2ncc(Cc3ccccc3)s2)o1	ATG4B inh 43 | PLA2 ctr 64
O=C(COC(=O)c1cc(S(=O)(=O)N2CCOCC2)ccc1F)c1ccccc1	none
COC(=O)Cn1c(=O)c2c(n(Cc3ccccc3)c1=O)N/C(=C/c1ccc(Br)cc1)C2=O	ATG4B inh 54 | PLA2 ctr 61
COCCCn1c(SCc2nnc(-c3ccc(OC)c(OC)c3)o2)nc2ccccc2c1=O	none
COc1ccc(NC(=O)CCCN2C(=O)C(c3ccccc3)Oc3cccnc32)cc1OC (configuration not stated)	none
CCOC(=O)c1c(N2C(=O)Nc3cc(Cl)c(Cl)cc3N2O)sc2c1CCCCC2	ATG4B inh 77 | PLA2 ctr 92
COc1ccc2cc(CO)c3cc(OC)c(OC)cc3c2c1	none
Cc1cccc(NC(=S)NC2CCSc3ccccc32)c1 (configuration not stated)	ATG4B inh 42 | PLA2 ctr 54
CCOC(=O)[C@@H]1[C@H]2COc3cc(OC)ccc3[C@H]2N2C(=O)N(c3ccc(C)cc3)C(=O)[C@@]12C	none
COc1c(Cl)cc(Cl)cc1CNc1ccc(S(N)(=O)=O)cc1	ATG4B inh 82 | PLA2 ctr 85
Cc1cccn2c(=O)c(/C=C(\C#N)C(=O)NCc3ccco3)c(N3CCCC(C)C3)nc12 (configuration not stated)	ATG4B inh 51 | PLA2 ctr 68
CCOc1ccccc1NC(=O)CCC(=O)Nc1ccccc1OCC	none
NC(=O)c1ccsc1NC(=O)CCS(=O)(=O)c1ccccc1	none
Cc1ccc(-c2nc(-c3cccnc3)sc2CC(=O)Nc2ccc3nc(C)sc3c2)cc1	ATG4B inh 45 | PLA2 ctr inactive
O=C1CCCC2=C1C(c1ccncc1)c1c(nc(SCc3ccccc3)[nH]c1=O)N2 (configuration not stated)	none
O=c1c2[nH]c3ccccc3c2ncn1CCC1=CCCCC1	none
CCOc1ccccc1NC(=O)COC(=O)C1CC1	none
Cc1ccc(NC(=O)CSc2nnc(C)c(=O)n2N)cc1	none
S=C(NCc1ccccc1)NC1CCSc2ccccc21 (configuration not stated)	ATG4B inh 64 | PLA2 ctr 69
COC(=O)C1=C(C)Nc2nc(SCc3ccccc3)[nH]c(=O)c2C1c1cccs1 (configuration not stated)	ATG4B inh 53 | PLA2 ctr inactive
COc1ccccc1C(=O)NCC(c1cccs1)N1CCc2ccccc21 (configuration not stated)	none
O=S(=O)(Nc1nc2ccccc2nc1N1CCN(c2ccccc2F)CC1)c1ccc(Cl)cc1	ATG4B inh 71 | PLA2 ctr 68
O=c1n(Cc2ccccc2)nc2n1-c1ccccc1SC2	none
COc1ccc(S(=O)(=O)NCc2ccc3c(c2)OCO3)cc1OC	none
CC1CCCN(C(=O)c2ccc3c(=O)n(Cc4ccc5c(c4)OCO5)c(=S)[nH]c3c2)C1 (configuration not stated)	ATG4B inh 85 | PLA2 ctr 62
CN(C)S(=O)(=O)n1cnc(-c2ccccc2)c1-c1ccccc1	none
CCOC(=O)c1ccc(/C=C2/C=C(c3ccccc3)N(c3ccc(Cl)c(C(=O)O)c3)C2=O)cc1	ATG4B inh 56 | ATG4B confirm 77 | PLA2 ctr inactive
COc1ccccc1C(CC(=O)O)NS(=O)(=O)c1ccc2c(c1)N(C(C)=O)CC(C)O2 (configuration not stated)	none
O=c1n(Cc2ccccc2Cl)nc2n1-c1ccccc1SC2	ATG4B inh 52 | PLA2 ctr 54
COc1ccc(N2C(=O)[C@@H]3C(c4cccnc4)=NO[C@@H]3C2=O)cc1	none
Cc1nn(Cc2c(F)c(F)c(F)c(F)c2F)c(C)c1NC(=O)c1ccc(COc2ccc(Cl)cc2Cl)o1	ATG4B inh 88 | PLA2 ctr 85
Cc1c(C)c(C)c(CO/N=C/c2cccs2)c(C)c1C	ATG4B inh 60 | ATG4B confirm 66 | PLA2 ctr inactive
COCCN=c1scc(-c2cc(OC)c(OC)c(OC)c2)n1/N=C/c1c(C)[nH]c2ccccc12	ATG4B inh 43 | PLA2 ctr 71
Cc1ccc2[nH]c3c(NCc4ccccc4)ncnc3c2c1	ATG4B inh 50 | PLA2 ctr 60
O=C1N/C(=N/N=C/c2ccc(O)cc2)SC1Cc1ccccc1 (configuration not stated)	none
Cc1nnc(N2CCC(C(=O)N3CCCCCC3)CC2)c2nn(-c3ccc(Cl)cc3)c(C)c12	ATG4B inh 76 | PLA2 ctr 86
CCN1C(C(=O)c2ccccc2)=C(Nc2ccccc2C)c2ccccc2S1(=O)=O	ATG4B inh 51 | PLA2 ctr 55
CC1CC(C)CN(C(=O)c2ccc3c(c2NCCO)C(=O)c2ccccc2C3=O)C1 (configuration not stated)	ATG4B inh 59 | PLA2 ctr 67
Oc1nc(Nc2ccc(Cl)cc2Cl)sc1/C=C1\C=Nc2ccccc21	ATG4B inh 78 | ATG4B confirm inactive | PLA2 ctr inactive
CCOc1ccccc1N1CCN(C2=C(NS(=O)(=O)c3cccs3)C(=O)c3ccccc3C2=O)CC1	ATG4B inh 57 | PLA2 ctr 65
CCOc1ccc2nc(SCC(=O)c3ccc(C)s3)sc2c1	none
O=C(NCCc1ccc(Cl)cc1Cl)c1ccc2nc[nH]c2c1	ATG4B inh 43 | PLA2 ctr 51
O=Cc1nc(-c2ccc(Cl)cc2)n2ccccc12	none
COc1ccccc1NC(=O)Nc1cc(F)ccc1F	none
